Experimental findings from PubChem BioAssay (Tox21) are described below.

Values joined by “and” are separate entries in the source; they are usually repeats but may differ in a detail not shown here. Equal values may be shown once. Inconclusive results are not listed. A structure can be active in one record and inactive in another. Active and inactive are the calls of the source. Unless noted, the call rests on the fitted dose curve; in most records, active means well fitted curve in the direction sought with a large enough effect in the repeat runs; inconclusive means weak or mixed curves; inactive means no such curve, though single readings can be large; an effect the other way counts as inactive or inconclusive.

A short description of assay [1]: qHTS assay to identify small molecule antagonists of the sonic hedgehog signaling (Shh) pathway (AID 1259369; calls by dose curve; further: nearly all actives have a fitted effect of over 45% in size; further: potency means the concentration at half of the fitted maximal effect). Put shortly:
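Read-out is luminescence from a firefly luciferase gene controlled by the Gli1 response element, in 3T3Gli1-Luc cells pre-incubated 4hr then exposed to compounds and conditioned medium for 24hr.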
For orientation: qHTS replaces the single test concentration by a dilution series.

Assay [2] has as its target Estrogen receptor beta (Homo sapiens) (UniProt Q92731). Nature of the assay: qHTS assay to identify small molecule agonists of the estrogen receptor beta (ER-beta) signaling pathway (AID 1259377; active means well fitted activation curve with a large enough effect in the signal ratio in the repeat runs, not every such curve was filed as active; the % refers to the signal ratio). Put shortly:
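Read-out: beta-lactamase FRET fluorescence. Cell line: ER-beta-UAS-bla HEK293T in 2% charcoal-stripped FBS. Exposure: 16 hr at 37C. Substrate step: 2 h at room temperature.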

The nature of assay [3]: qHTS assay to identify small molecule agonists of the androgen receptor (AR) signaling pathway in the presence of an antagonist - cell viability counter screen (AID 1259379). Further: nearly all actives have a fitted effect of over 25% in size. Further: potency means the concentration at half of the fitted maximal effect. Put shortly:
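Each compound was tested at 15 concentrations on MDA-kb2 cells in the presence of 3.0uM nilutamide. Viability was measured by CellTiter-Fluor fluorescence after a 16 hr incubation at 37C in a CO2-free atmosphere.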

Assay [4] is described as follows: qHTS assay to identify small molecule agonists of the estrogen receptor beta (ER-beta) signaling pathway - cell viability counter screen (AID 1259380). Further: nearly all actives have a fitted effect of over 30% in size. Further: potency means the concentration at half of the fitted maximal effect. Put shortly: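 Compounds dissolved in DMSO were pin-transferred onto ER-beta-UAS-bla HEK293T cells that had settled 6 hr, and exposure ran 16 hr at 37C. Following the reporter read, CellTiter-Glo luminescence after 30 min at room temperature indicated cytotoxicity.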

The target in assay [5] is Estrogen receptor (Homo sapiens) (UniProt P03372). Nature of the assay: qHTS assay to identify small molecule agonists of the estrogen receptor alpha (ER-alpha) signaling pathway in the presence of an antagonist (AID 1259383; calls by dose curve; further: top concentration of the series differs between compounds; nearly all actives have a fitted effect of over 15% in size). Put shortly:
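Luminescent ERE-luciferase reporter, VM7Luc4E2 cells (endogenous ER-alpha); 10.0nM ICI-182,780 final; 15-point compound titration; 22hr at 37C; ONE-Glo, 30min RT.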

Assay [6] can be described thus: qHTS assay to identify small molecule agonists or antagonists of the thyroid stimulating hormone receptor (TSHR) signaling pathway - wild type cell line counter screen (AID 1259384; calls by dose curve). Put shortly:
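Counter screen in untransfected Hek293: compounds (15-point titration, triplicate) plus phosphodiesterase inhibitor Ro20-1724 added after 18 h plating; 30 min RT. Intracellular cAMP via competitive d2/cryptate immunoassay, 1 h incubation.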

In assay [7] the target is Thyrotropin receptor (Homo sapiens) (UniProt P16473). The assay is described as follows: qHTS assay to identify small molecule antagonists of the thyroid stimulating hormone receptor (TSHR) signaling pathway (AID 1259385; calls by dose curve; further: nearly all actives have a fitted effect of over 20% in size). Put shortly: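 Antagonist mode: compound-treated TSHR-expressing HEK293 cells were stimulated with 1.5 ng/mL TSH (final) in presence of Ro20-1724 for 30 min at RT. HTRF cAMP detection after 1 h; each compound tested at 15 concentrations, triplicate.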
Chain of Thyrotropin receptor (Homo sapiens) (P16473 whole entry, looked up): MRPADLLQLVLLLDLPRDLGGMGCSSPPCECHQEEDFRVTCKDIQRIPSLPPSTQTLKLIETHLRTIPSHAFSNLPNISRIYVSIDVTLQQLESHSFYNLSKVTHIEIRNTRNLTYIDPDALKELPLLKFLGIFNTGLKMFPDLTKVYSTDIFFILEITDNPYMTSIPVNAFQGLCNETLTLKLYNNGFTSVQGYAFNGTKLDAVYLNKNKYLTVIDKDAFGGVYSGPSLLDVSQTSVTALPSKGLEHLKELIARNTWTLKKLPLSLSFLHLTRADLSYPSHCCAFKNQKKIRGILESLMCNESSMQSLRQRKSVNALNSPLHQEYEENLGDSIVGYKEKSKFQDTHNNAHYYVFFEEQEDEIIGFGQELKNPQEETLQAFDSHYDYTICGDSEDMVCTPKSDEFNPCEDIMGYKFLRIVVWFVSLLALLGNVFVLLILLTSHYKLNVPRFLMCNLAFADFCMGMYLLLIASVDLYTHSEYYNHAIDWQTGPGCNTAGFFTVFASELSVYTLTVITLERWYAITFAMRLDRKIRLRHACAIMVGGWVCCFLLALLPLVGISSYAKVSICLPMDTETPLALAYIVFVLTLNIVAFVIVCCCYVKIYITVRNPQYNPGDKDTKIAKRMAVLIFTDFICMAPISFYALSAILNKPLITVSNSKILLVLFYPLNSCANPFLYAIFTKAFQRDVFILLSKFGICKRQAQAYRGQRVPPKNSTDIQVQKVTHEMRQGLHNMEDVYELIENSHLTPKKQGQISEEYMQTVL

Assay [8] concerns the target Progesterone receptor (Homo sapiens) (UniProt P06401). Nature of the assay: qHTS assay to identify small molecule agonists of the progesterone receptor (PR) signaling pathway (AID 1346784; calls by dose curve; further: nearly all actives have a fitted effect of over 30% in size). Put shortly: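 Compounds were tested for PR agonism in HEK 293T cells bearing a beta-lactamase gene under UAS control. Treatment lasted 16 hr at 37C; signal came from fluorescence of a FRET substrate.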

The target is the same in assay [9]. The assay is described as follows: qHTS assay to identify small molecule antagonists of the progesterone receptor (PR) signaling pathway (AID 1346795; active means well fitted inhibition curve with a large enough effect in the signal ratio in the repeat runs, not every such curve was filed as active; the % refers to the signal ratio; further: potency means the concentration at half of the fitted maximal effect). Summed up: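 In HEK293T cells bearing the PR-UAS-bla reporter, compound effects on promegestone-driven (1 nM) beta-lactamase expression are assessed after 16 hr using a fluorescent FRET substrate incubated 2 hr at room temperature.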

Assay [10] can be described thus: qHTS assay to identify small molecule antagonists of the progesterone receptor (PR) signaling pathway - cell viability counter screen (AID 1346798). Further: nearly all actives have a fitted effect of over 50% in size. Further: potency means the concentration at half of the fitted maximal effect. Summed up: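 Following a 4 hr attachment, PR-UAS-bla HEK293T cells in charcoal-stripped FBS medium were exposed to compounds with R5020 for 16 hr; CellTiter-Glo was added and luminescence read after 30 min at room temperature.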

Assay [11] can be described thus: qHTS assay to identify small molecule antagonists of the TGF-beta/Smad signaling pathway - cell viability counter screen (AID 1346824). Further: nearly all actives have a fitted effect of over 50% in size. Put shortly:
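Cytotoxicity counter-screen run in the same wells as the beta-lactamase Smad reporter read: CellTiter-Glo luminescence after 30 min at room temperature. HEK 293T SBE-bla cells had 5 hr compound exposure at 37 C with TGF-beta1 (0.25 ng/mL stock).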

Assay [12] is described as follows: qHTS assay to identify small molecule agonists of the TGF-beta/Smad signaling pathway (AID 1346859; active means well fitted activation curve with a large enough effect in the signal ratio in the repeat runs, not every such curve was filed as active; the % refers to the signal ratio; further: series mostly up to about 77 µM). Put shortly: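 Each well held 4,000 SBE-bla HEK 293T cells incubated overnight before compound addition; 5 hr later the cleavable FRET substrate went on for 2 hr at room temperature, and fluorescence was read at two emissions.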
A short description of assay [13]: qHTS assay to identify small molecule antagonists of the estrogen receptor beta (ER-beta) signaling pathway - cell viability counter screen (AID 1259382). Further: nearly all actives have a fitted effect of over 55% in size. Further: potency means the concentration at half of the fitted maximal effect. Put shortly: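 CellTiter-Glo ATP luminescence measured after the LiveBLAzer read in the same wells; ER-beta-UAS-bla HEK293T cells, 16 hr compound treatment with 1nM 17-beta-estradiol agonist at 37C, 5% CO2.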

A short description of assay [14]: qHTS assay to identify small molecule agonists of the estrogen receptor alpha (ER-alpha) signaling pathway in the presence of an antagonist - cell viability counter screen (AID 1259386).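 Further: cells exposed to compounds for 22 h at 37 °C before the viability read; nearly all actives have a fitted effect of over 30% in size.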 Further: potency means the concentration at half of the fitted maximal effect. Put shortly: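 Using estrogen-depleted VM7Luc4E2 cells, the 15-concentration compound series was applied together with 10.0nM ICI-182,780 and incubated 22hr at 37C/5% CO2. Cell viability was then scored by CellTiter-Fluor.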

Assay [15] can be described thus: qHTS assay to identify small molecule agonists of the progesterone receptor (PR) signaling pathway - cell viability counter screen (AID 1346799; calls by dose curve; further: nearly all actives have a fitted effect of over 45% in size; further: potency means the concentration at half of the fitted maximal effect). Put shortly:
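Here, 3,000 PR-UAS-bla HEK293T cells per well were treated with compounds for 16 hr after a 6 hr preincubation at 37C and 5% CO2; cell viability is the CellTiter-Glo luminescence signal.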

Assay [16] is described as follows: qHTS assay to identify small molecule agonists of the TGF-beta/Smad signaling pathway - cell viability counter screen (AID 1346829). Further: nearly all actives have a fitted effect of over 45% in size. Further: potency means the concentration at half of the fitted maximal effect. Put shortly: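 Luminescence from CellTiter-Glo, read after a 30 min room-temperature incubation, gives cell viability of SBE-bla HEK 293T cells treated 5 hr with compounds at 37 C.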
The target in assay [17] is Thyrotropin-releasing hormone receptor (Homo sapiens) (UniProt P34981). The assay is described as follows: qHTS assay to identify small molecule antagonists of the thyrotropin-releasing hormone receptor (TRHR) signaling pathway (AID 1346877; active means well fitted inhibition curve with a large enough effect in the repeat runs, not every such curve was filed as active; further: series mostly up to about 51 µM). Summed up:
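Calcium signal in dye-loaded TRHR/HEK293 cells; compounds added 5 min before TRH (1 nM final); fluorescence monitored 3 min at 1 s steps.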

The target is the same in assay [18]. The assay is described as follows: qHTS assay to identify small molecule agonists of the thyrotropin-releasing hormone receptor (TRHR) signaling pathway (AID 1346891; calls by dose curve; further: series mostly up to about 58 µM). Summed up:
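Screening of agonists relied on calcium signalling in HEK293 cells expressing human TRHR: dye loading 2 h at 37 °C preceded compound addition and a 3-min fluorescence time course.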

For assay [19], the target named is Androgen receptor (Homo sapiens) (UniProt P10275). Nature of the assay: qHTS assay to identify small molecule agonists of the androgen receptor (AR) signaling pathway in the presence of an antagonist (AID 1259381; calls by dose curve; further: nearly all actives have a fitted effect of over 15% in size; further: potency means the concentration at half of the fitted maximal effect). Summed up: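 Plated MDA-kb2 cells (3,000/well) were pre-incubated 5hr, given nilutamide (3.0uM final) or buffer, then dosed with compounds in DMSO at 15 concentrations. Luciferase activity was quantified by luminescence after 16hr at 37C.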
Chain of Androgen receptor (Homo sapiens) (P10275 whole entry, looked up): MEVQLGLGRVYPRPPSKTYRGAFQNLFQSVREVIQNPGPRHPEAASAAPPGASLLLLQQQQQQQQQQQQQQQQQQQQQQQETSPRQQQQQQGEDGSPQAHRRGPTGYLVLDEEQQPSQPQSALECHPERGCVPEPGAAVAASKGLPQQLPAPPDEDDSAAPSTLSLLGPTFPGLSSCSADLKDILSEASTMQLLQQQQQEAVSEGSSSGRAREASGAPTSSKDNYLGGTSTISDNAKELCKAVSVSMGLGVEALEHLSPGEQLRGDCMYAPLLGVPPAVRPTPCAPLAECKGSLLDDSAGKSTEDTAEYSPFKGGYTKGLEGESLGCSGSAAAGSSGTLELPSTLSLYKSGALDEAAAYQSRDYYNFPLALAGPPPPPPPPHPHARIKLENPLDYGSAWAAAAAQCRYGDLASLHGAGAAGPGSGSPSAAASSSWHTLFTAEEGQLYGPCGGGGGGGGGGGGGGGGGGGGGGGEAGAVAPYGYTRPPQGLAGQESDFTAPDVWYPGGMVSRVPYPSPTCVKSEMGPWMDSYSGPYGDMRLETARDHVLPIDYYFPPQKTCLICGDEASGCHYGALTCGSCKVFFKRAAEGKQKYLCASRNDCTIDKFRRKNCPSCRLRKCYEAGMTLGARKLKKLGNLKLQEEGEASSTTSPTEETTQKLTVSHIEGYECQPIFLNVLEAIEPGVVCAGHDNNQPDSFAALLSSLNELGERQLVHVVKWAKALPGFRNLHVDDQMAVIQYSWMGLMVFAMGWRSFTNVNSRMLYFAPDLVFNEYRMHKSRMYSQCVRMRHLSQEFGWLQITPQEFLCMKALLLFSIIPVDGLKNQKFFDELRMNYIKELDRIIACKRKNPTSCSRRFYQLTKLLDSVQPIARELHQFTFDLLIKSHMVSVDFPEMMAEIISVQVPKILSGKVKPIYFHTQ

The target of assay [20] is Estrogen receptor beta (Homo sapiens) (UniProt Q92731). Nature of the assay: qHTS assay to identify small molecule antagonists of the estrogen receptor beta (ER-beta) signaling pathway (AID 1259378; active means well fitted inhibition curve with a large enough effect in the signal ratio in the repeat runs, not every such curve was filed as active; the % refers to the signal ratio; further: potency means the concentration at half of the fitted maximal effect). Summed up:
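Antagonist mode: compounds added to beta-lactamase reporter HEK293T ER-beta-UAS cells stimulated with E2 (1nM final), 16 hr at 37C. LiveBLAzer B/G FRET substrate, 2 hours room temperature, fluorescence read-out.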

Chain of Estrogen receptor (Homo sapiens) (P03372 whole entry, looked up): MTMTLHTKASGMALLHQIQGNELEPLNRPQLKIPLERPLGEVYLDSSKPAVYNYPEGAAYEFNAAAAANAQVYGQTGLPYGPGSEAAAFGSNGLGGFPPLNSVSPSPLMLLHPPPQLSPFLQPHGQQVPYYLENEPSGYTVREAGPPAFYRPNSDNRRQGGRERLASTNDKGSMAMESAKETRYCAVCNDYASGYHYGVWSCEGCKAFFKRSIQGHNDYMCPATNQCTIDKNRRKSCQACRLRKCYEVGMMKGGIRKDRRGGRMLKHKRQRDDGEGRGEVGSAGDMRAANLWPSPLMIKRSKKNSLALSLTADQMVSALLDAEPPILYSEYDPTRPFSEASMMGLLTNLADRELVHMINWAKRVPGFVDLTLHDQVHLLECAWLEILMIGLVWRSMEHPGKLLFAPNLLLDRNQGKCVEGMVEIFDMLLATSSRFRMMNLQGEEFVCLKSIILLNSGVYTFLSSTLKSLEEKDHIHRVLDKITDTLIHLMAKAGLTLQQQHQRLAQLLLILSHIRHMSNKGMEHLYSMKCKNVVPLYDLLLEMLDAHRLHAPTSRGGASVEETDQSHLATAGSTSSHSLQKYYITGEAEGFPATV
Chain of Thyrotropin-releasing hormone receptor (Homo sapiens) (P34981 whole entry, looked up): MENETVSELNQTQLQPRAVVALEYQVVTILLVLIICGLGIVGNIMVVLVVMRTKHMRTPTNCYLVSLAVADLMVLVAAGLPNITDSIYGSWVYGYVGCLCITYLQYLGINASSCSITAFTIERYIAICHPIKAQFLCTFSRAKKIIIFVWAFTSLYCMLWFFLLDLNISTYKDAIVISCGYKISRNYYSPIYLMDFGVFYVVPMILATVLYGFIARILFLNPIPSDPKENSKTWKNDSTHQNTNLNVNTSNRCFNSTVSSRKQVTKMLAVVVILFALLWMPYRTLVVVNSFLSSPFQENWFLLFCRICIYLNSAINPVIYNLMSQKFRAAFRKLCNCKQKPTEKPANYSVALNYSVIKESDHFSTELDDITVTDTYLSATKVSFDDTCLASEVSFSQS
Chain of Estrogen receptor beta (Homo sapiens) (Q92731 whole entry, looked up): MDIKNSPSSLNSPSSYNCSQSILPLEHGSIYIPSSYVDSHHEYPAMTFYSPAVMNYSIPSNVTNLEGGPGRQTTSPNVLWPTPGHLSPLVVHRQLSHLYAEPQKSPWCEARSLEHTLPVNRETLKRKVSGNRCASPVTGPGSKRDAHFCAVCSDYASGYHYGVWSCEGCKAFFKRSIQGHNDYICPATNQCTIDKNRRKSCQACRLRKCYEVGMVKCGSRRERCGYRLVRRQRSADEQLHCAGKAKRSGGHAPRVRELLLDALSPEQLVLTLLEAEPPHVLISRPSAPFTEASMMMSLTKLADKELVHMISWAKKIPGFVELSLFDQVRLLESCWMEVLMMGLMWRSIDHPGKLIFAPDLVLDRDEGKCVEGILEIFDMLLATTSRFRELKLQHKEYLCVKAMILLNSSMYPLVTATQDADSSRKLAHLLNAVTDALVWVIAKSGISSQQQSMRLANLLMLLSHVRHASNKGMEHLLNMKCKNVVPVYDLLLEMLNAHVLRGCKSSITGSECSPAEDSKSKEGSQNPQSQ
Chain of Progesterone receptor (Homo sapiens) (P06401 whole entry, looked up): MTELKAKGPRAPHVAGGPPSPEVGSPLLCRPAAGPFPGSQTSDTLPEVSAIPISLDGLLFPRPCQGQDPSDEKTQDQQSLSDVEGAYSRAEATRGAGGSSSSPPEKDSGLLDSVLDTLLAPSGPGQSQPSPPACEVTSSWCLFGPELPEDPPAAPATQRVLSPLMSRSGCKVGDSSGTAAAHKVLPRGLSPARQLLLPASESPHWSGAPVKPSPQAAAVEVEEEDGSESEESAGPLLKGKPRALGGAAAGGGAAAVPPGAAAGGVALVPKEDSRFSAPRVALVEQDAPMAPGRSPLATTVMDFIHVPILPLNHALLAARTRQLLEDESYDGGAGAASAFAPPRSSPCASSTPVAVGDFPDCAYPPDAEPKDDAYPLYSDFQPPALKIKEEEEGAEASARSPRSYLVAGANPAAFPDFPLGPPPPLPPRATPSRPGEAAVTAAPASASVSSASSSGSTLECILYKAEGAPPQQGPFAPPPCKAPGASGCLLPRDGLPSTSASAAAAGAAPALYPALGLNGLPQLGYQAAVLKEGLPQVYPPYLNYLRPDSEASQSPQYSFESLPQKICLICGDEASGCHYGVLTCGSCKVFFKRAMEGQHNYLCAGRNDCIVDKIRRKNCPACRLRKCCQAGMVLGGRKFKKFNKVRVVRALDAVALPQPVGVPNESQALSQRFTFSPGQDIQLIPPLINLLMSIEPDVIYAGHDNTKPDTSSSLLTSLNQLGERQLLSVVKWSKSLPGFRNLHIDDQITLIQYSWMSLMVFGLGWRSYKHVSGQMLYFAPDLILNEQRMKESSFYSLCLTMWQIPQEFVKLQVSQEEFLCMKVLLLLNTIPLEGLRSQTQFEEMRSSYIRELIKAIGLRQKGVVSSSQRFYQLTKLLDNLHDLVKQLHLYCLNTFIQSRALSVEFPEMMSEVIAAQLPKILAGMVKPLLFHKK

On to `O=C(CCCN1CCC2(CC1)C(=O)NCN2c1ccccc1)c1ccc(F)cc1`, for which the results for the Potency in [1] and in [4] were 2.11 µM (active) and 13.3 µM (active), respectively. The Potency result in [2], in [3], in assay [5], in assay [7], in assay [8] and in assay [9] was “inactive” throughout. Further, the Potency entry in [10] and in [11] was “inactive” in each case. Also, the compound was called inactive in assay [6] and in assay [12].
For the compound `O=C/C(Cl)=C(/Cl)C(=O)O`, the Potency in assay [1] is 38.6 µM (active). Besides, the Potency entry in assay [2], in assay [3], in assay [13], in [7], in assay [14] and in [8] was “inactive” throughout. The Potency entry in [9], in assay [10], in assay [15], in assay [11], in [16] and in assay [17] was “inactive” in each case. Moreover, the Potency entry in assay [18] is “inactive”. For the same compound, the compound was called inactive in assay [6] and in assay [12].
Consider `O=C(CBr)c1ccc(O)cc1`, for which, in assay [1], the Potency is 54.5 µM (active). Moreover, the Potency entry in assay [2], in [3], in [4], in assay [13], in assay [7] and in assay [14] was “inactive” in each case. Further, the Potency entry in assay [11], in [16], in assay [17] and in [18] was “inactive” each time. In addition, the compound was called inactive in [6] and in assay [12].
For `C[As+](C)(C)CC(=O)[O-]`, the Potency result in assay [1], in assay [2], in assay [3], in [4], in assay [19] and in [5] was “inactive” throughout. The Potency entry in [7], in [8], in [9], in assay [10], in assay [11] and in assay [16] was “inactive” each time. Moreover, the Potency result in assay [17] was “inactive”. Further, the outcome in [6] and in [12] was inactive.
As for `CCC(C)c1cc(C(C)(C)C)cc(-n2nc3ccccc3n2)c1O` (stereo not given), the Potency result in assay [1], in [2], in assay [3], in assay [4], in [19] and in [13] was “inactive” each time. Besides, the Potency entry in assay [14], in assay [8], in assay [10], in assay [11], in [16] and in assay [17] was “inactive” throughout. The Potency result in assay [18] was “inactive”. Besides, the compound was classed as inactive in assay [12].
In the case of `CCC(C)c1cc([N+](=O)[O-])cc([N+](=O)[O-])c1OC(=O)C=C(C)C` (stereo not given), the Potency in assay [1] was 9.69 µM (active); in assay [3] it was 54.5 µM (active); in assay [14], 54.5 µM (active); in assay [9], 12.2 µM (active). The Potency entry in assay [2], in [4], in [19], in [13], in assay [7] and in assay [8] was “inactive” throughout. In addition, the Potency result in [11], in assay [17] and in [18] was “inactive” in each case. In assay [6], the result was inactive.
On to `C[C@H]1O[C@@H](O[C@H]2[C@@H](O)C[C@H](O[C@H]3[C@@H](O)C[C@H](O[C@H]4CC[C@@]5(C)[C@H](CC[C@@H]6[C@@H]5CC[C@]5(C)[C@@H](C7=CC(=O)OC7)CC[C@]65O)C4)O[C@@H]3C)O[C@@H]2C)C[C@H](O)[C@@H]1O`, for which the Potency entry in [1], in assay [3], in assay [5], in assay [14], in [8] and in assay [17] was “inactive” in each case. In addition, the Potency result in [18] was “inactive”. Further, the Potency in [4] is 43.5 nM (active) and 47.3 nM (active); in assay [19] it was “inactive and 237 nM (active)”; in [13] it was 30.8 nM (active) and 42.2 nM (active); in [10] it was 38.8 nM (active) and 94.4 nM (active). Besides, the result in [6] was inactive.
As for `ClC1=C(Cl)C2(Cl)C3C(Cl)C(Cl)CC3C1(Cl)C2(Cl)Cl` (stereo not given), the Potency result in [1], in [3], in assay [19], in [13], in [8] and in assay [10] was “inactive” in each case. The Potency result in assay [11], in [17] and in assay [18] was “inactive” in each case. Moreover, the Potency is 12.2 µM (active) and 27.3 µM (active) in assay [20]; 43.1 µM (active) and 61.1 µM (active) in assay [4]; 48.4 µM (active) and 61.1 µM (active) in [15]; 48.8 µM (active) in assay [16]. The compound was called inactive in assay [12].
